According to ChEMBL document CHEMBL1961873, “Compounds: GSK PKIS; Assays: Nanosyn kinase panel” (2012):

How the values were obtained:
[1] = target: T1, Aurora kinase A (Homo sapiens) (UniProt O14965); conditions: at 1 µM;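 also: values are mean percent inhibition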
T1 sequence (whole entry): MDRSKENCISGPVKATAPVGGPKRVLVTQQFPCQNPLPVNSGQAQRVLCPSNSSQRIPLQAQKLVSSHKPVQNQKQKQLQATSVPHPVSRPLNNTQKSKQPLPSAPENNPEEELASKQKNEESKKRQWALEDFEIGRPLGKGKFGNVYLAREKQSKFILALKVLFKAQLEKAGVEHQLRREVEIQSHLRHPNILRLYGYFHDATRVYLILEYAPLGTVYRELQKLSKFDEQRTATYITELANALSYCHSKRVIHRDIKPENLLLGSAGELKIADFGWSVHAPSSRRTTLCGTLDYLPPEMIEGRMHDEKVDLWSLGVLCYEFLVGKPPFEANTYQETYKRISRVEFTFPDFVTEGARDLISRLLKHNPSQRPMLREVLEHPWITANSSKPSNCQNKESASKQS

[2] = target: Aurora kinase B (Homo sapiens) (UniProt Q96GD4); conditions: at 0.1 µM
Sequence of Aurora kinase B (Homo sapiens) (Q96GD4 whole entry): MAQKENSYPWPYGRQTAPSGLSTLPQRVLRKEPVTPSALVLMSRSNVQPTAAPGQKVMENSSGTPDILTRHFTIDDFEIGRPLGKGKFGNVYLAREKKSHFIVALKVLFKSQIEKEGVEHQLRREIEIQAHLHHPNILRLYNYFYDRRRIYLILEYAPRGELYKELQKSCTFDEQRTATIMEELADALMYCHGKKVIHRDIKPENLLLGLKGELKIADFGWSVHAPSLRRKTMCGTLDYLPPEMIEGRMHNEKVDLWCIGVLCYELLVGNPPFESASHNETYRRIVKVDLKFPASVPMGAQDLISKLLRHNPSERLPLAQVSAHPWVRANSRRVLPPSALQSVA

[3] = target: Aurora kinase B (Homo sapiens) (UniProt Q96GD4); conditions: at 1 µM
[4] = target: T2, Aurora kinase C (Homo sapiens) (UniProt Q9UQB9); conditions: at 0.1 µM
T2 sequence (whole entry): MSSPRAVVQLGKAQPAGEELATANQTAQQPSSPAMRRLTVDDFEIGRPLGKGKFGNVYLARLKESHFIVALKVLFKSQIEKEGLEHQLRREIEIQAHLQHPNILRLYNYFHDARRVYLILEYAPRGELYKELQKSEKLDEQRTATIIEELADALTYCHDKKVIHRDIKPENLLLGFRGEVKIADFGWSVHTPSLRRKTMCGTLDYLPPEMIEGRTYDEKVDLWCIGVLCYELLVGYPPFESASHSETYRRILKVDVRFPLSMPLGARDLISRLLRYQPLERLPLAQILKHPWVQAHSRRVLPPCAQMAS

[5] = target: Serine/threonine-protein kinase 10 (Homo sapiens) (UniProt O94804); conditions: at 0.1 µM
Sequence of Serine/threonine-protein kinase 10 (Homo sapiens) (O94804 whole entry, looked up): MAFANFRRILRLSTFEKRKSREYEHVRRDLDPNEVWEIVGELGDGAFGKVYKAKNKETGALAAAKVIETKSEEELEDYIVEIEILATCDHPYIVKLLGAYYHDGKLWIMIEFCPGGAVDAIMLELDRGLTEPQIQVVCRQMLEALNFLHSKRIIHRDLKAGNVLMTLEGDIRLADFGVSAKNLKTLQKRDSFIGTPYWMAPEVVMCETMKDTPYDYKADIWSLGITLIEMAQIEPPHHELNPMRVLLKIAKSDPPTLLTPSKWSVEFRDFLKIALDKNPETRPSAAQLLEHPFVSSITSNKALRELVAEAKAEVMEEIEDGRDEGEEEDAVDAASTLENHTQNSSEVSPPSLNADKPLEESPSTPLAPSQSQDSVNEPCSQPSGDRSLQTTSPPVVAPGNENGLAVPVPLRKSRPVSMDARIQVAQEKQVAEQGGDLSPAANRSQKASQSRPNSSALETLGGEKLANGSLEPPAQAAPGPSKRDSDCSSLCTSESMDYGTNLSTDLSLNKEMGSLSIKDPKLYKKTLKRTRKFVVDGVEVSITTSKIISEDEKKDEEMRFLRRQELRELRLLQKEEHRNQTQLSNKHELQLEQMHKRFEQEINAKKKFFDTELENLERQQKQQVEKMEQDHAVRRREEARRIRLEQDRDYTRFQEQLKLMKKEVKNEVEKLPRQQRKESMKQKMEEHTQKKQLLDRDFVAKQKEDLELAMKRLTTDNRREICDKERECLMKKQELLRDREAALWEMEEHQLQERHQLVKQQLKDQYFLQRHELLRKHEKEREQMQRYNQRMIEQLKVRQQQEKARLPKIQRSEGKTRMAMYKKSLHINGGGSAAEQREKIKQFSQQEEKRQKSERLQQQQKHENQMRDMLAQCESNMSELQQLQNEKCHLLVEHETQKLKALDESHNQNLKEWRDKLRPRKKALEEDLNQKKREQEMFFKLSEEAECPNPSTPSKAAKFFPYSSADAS

[6] = target: Serine/threonine-protein kinase 10 (Homo sapiens) (UniProt O94804); conditions: at 1 µM
[7] = target: T3, Mitogen-activated protein kinase kinase kinase kinase 2 (Homo sapiens) (UniProt Q12851); conditions: at 0.1 µM
T3 sequence (whole entry): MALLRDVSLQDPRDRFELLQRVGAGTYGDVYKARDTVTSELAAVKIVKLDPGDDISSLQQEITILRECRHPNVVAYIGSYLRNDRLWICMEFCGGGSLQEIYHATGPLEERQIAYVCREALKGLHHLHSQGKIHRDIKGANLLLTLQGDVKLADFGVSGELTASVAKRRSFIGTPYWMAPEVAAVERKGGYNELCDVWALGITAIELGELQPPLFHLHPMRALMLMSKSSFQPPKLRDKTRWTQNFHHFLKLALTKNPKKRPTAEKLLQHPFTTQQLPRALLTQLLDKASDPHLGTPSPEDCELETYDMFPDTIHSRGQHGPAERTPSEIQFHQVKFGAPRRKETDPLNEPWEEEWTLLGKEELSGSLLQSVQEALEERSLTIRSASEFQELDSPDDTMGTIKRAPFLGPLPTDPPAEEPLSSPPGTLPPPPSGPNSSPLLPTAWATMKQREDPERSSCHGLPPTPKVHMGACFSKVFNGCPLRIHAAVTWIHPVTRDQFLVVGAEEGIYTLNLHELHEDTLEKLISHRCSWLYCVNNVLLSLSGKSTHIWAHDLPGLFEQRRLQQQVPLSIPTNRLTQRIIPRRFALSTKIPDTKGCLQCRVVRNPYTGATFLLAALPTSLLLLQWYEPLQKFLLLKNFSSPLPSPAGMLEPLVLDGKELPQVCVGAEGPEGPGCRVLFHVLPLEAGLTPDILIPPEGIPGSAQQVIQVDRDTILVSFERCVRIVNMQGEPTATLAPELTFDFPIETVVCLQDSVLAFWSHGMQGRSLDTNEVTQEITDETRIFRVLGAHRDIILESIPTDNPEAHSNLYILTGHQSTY

[8] = target: T3, Mitogen-activated protein kinase kinase kinase kinase 2 (Homo sapiens); conditions: at 1 µM
[9] = target: Mitogen-activated protein kinase kinase kinase kinase 4 (Homo sapiens) (UniProt O95819); conditions: at 0.1 µM
Sequence of Mitogen-activated protein kinase kinase kinase kinase 4 (Homo sapiens) (O95819 2-1239 limits assumed): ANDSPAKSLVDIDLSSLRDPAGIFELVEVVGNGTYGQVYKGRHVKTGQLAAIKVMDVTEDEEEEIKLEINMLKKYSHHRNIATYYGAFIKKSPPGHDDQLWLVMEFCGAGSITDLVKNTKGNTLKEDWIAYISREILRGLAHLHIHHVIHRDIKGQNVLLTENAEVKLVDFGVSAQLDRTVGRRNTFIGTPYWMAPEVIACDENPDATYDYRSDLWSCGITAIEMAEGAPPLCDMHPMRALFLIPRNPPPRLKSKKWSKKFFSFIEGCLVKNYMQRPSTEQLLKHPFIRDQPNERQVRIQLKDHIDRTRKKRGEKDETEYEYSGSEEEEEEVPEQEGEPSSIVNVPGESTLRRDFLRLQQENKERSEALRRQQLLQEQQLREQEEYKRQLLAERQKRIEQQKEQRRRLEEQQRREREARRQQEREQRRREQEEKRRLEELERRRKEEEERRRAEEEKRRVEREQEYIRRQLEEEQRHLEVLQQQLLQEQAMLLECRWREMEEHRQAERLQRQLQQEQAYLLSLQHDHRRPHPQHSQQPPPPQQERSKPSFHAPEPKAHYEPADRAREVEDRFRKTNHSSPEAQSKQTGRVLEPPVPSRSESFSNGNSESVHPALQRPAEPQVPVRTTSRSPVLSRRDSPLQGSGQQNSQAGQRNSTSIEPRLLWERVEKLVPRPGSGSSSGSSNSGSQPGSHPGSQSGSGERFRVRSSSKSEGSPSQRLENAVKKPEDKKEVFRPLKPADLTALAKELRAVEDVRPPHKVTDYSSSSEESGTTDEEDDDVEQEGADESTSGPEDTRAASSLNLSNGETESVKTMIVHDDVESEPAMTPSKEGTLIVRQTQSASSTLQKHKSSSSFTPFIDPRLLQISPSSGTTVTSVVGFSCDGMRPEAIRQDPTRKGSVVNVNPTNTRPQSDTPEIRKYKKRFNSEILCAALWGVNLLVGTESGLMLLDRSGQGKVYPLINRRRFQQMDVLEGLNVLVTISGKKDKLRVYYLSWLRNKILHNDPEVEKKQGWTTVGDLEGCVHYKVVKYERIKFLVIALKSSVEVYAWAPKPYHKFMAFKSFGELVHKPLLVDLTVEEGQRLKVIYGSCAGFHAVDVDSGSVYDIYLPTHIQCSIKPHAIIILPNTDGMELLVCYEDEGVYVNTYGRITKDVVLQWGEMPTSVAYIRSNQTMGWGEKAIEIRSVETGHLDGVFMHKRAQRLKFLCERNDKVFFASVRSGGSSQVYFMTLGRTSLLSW

[10] = target: T2, Aurora kinase C (Homo sapiens); conditions: at 1 µM

SMILES | inhibition [1] [%] | inhibition [2] [%] | inhibition [3] [%] | inhibition [4] [%] | inhibition [5] [%] | inhibition [6] [%] | inhibition [7] [%] | inhibition [8] [%] | inhibition [9] [%] | inhibition [10] [%]
CCn1c(-c2nonc2N)nc2c(C#CC(C)(C)O)ncc(OCC3CCNCC3)c21 | 3.09 | -0.07 | 0.45 | -3.33 | 3.91 | 13.6 | 1.42 | 1.95 | 4.98 | –
NS(=O)(=O)c1ccc(-c2ccc3c(NC(=O)C4CC4)n[nH]c3c2)cc1 | 15.3 | 3.22 | 0.63 | 1.15 | 4.04 | 5.59 | -0.26 | 2.11 | 3.77 | 14.4
NC(=O)c1sc(-n2cnc3cc(C(F)(F)F)ccc32)cc1OCc1ccccc1Br | 2.05 | -0.8 | 2.44 | 1.36 | 7.36 | 34.7 | 1.32 | 5.29 | 3.11 | 4.02
CCn1c(-c2nonc2N)nc2c(C#CC(C)(C)O)ncc(OC[C@@H]3CCCN3)c21 | 1.08 | -1.36 | 0.87 | 1.23 | -0.11 | 5.64 | 2.41 | 3.31 | 0.39 | 1.45
COc1cc2c(cc1Nc1nc(Nc3ccsc3C(N)=O)c3cc[nH]c3n1)N(C(=O)CN(C)C)CCC2 | – | 0.75 | 2.92 | 1.46 | 11.4 | 17.4 | 1.63 | 11.8 | 9.31 | 2.53
COc1cccc(COc2cc(-n3cnc4ccccc43)sc2C(N)=O)c1 | 2.21 | -1.57 | 1.15 | 1.58 | 4.63 | 39.4 | 1.4 | 7.04 | 1.37 | 3.73
Cc1cc(-c2ccco2)cc(C)c1/C=C/c1cncc(-c2nn[nH]n2)c1 | 20 | 0 | 3.63 | -0.32 | 2.24 | 2.3 | 1.39 | 1.37 | 1.07 | 7.33
COc1cccc(-n2ncc3c(N/N=C/c4ccncc4)ncnc32)c1 | 73.8 | 7.94 | 43.1 | 7.33 | 5.83 | 33.5 | 2.12 | 7.06 | 20.1 | 61.4
NS(=O)(=O)c1ccc(N/C=C2\C(=O)Nc3ccc4ncsc4c32)cc1 | 80.2 | 19.6 | 55.2 | 22.5 | 5.85 | 16.2 | 12.8 | 52.1 | 55.1 | 79.2
CCn1c(-c2nonc2N)nc2c(C#CCN)ncc(OCCCN)c21 | 5.16 | 4.99 | 6.36 | 3.54 | 4.42 | 11.3 | 3.61 | 4.55 | 1.78 | -8.09
CCn1c(-c2nonc2N)nc2c(C#CC(C)(C)O)nc(O[C@@H](CN)c3ccccc3)cc21 | 5.65 | 0.38 | 6.56 | -0.63 | 1.16 | 19.8 | 4.66 | 24.8 | 2.87 | 1.38
Nc1nonc1-c1nc2cnccc2n1C1CCCCC1 | 5.79 | 0.62 | 7.52 | -0.66 | 0.39 | 18.4 | 3.87 | 20.4 | 6.25 | 5.22
COc1cc(C=NNc2ncnc3c2cnn3Cc2ccccc2)ccc1O | 25.6 | 2.52 | 34.4 | 1.25 | -4.65 | 5.71 | 0.89 | 4.63 | -1.52 | 10.6
Fc1ccc(-c2ncn(C3CCNCC3)c2-c2ccnc(Oc3ccccc3)n2)cc1 | -2.89 | -0.82 | 1.75 | -4.42 | 6.38 | 8.33 | 1.61 | 4.65 | 1.76 | -1.24
